SMILES strings stand for the structures. For some of these results: Potency and affinity values are given separately.

Among the data in ChEMBL document CHEMBL3988442, “University of Dundee, Small-Polar-MMV Screening Library” (2021) are Percent Effect values, retold here.

Set-up in all cases: scale not given: direction of the effect not stated beside the values
The target of test [1] is Protein translocase subunit SecA (Escherichia coli (strain K12)) (UniProt P10408). The experiment in a line: Assay to Identify E. coli SecA ATPase Inhibitors. As to conditions: 30 µM. The class given is functional.
Test [2] deals with T1, Ubiquitin-activating enzyme e1, putative (Leishmania donovani (strain BPK282A1)) (UniProt E9BSI1).
T1 sequence (whole entry): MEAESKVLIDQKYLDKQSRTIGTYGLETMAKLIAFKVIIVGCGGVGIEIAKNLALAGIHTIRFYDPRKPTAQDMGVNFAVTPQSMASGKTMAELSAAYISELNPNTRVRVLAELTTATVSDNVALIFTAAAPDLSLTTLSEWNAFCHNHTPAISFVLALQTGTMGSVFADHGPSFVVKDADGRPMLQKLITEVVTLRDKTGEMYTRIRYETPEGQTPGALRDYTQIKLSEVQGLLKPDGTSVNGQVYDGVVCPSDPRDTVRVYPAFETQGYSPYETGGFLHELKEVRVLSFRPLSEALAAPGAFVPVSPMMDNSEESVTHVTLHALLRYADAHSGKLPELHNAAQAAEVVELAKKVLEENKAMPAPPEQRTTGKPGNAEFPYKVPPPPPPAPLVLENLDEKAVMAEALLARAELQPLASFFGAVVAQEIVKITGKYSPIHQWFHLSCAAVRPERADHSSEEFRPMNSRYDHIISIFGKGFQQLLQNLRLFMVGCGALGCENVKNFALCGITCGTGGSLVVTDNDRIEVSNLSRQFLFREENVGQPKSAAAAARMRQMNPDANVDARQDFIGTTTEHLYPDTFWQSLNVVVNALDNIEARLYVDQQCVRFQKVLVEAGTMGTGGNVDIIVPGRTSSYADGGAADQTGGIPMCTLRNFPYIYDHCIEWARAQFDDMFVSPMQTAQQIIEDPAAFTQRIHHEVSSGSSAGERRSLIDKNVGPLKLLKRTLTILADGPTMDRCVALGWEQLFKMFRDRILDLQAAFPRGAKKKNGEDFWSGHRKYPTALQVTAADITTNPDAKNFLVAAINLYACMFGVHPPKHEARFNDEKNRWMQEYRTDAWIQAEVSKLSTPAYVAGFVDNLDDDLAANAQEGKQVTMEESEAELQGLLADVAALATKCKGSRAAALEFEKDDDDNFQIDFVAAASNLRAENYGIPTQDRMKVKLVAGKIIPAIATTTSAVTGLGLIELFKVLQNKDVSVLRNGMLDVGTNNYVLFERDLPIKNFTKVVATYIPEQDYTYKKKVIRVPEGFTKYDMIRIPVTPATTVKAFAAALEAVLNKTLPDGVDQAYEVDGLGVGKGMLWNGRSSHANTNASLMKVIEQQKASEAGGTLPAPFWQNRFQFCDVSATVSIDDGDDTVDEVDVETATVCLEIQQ
The experiment in a line: Leishmania donovani Ubiquitin Activating Enzyme (LdE1). The test is classed as functional. As to conditions: 30 µM.

For test [3], the target named is AMP-activated protein kinase, AMPK (Homo sapiens) (UniProt P54646+O43741+P54619+Q9UGJ0+Q9Y478+Q13131+Q9UGI9). Description: AMP-dependent Kinase enzyme assay. An in vitro enzyme assay that detects ADP turnover that is directly proportional to AMPK activity. This uses naive AMPK that is activated during the assay with MK-8722. As to conditions: 30 µM. The class given is functional.

Test [4] has as its target Sialic acid-binding Ig-like lectin 9 (Homo sapiens) (UniProt Q9Y336). The experiment in a line: Hs-Siglec9 ALPHAscreen SOP 20170721. The note with it: 10 µM.
The test system of test [5] is Trypanosoma cruzi. Description: Trypanosoma cruzi phosphomannomutase and mannose-1-phosphate guanylyltransferase assay. The test is classed as functional. As to conditions: 10 µM.
The target in test [6] is T2, Arginase-2, mitochondrial (Homo sapiens) (UniProt P78540).
T2 sequence (whole entry): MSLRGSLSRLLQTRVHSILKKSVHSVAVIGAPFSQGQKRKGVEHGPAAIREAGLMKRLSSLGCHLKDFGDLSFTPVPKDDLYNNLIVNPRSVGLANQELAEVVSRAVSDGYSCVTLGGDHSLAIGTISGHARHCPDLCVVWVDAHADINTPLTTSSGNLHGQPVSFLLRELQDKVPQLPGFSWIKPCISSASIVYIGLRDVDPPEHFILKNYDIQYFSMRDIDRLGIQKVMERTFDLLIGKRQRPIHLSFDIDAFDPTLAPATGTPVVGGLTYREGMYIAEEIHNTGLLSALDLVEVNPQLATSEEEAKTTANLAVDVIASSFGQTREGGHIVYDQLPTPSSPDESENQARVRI
The experiment in a line: in vitro enzyme assay to detect the production of urea directly proportional to the activity of Arginase II. Further: in the data most compounds retested in dose-response had high values. The test is classed as functional. As to conditions: 33.3 µM.

For test [7], the target named is T3, Proteasome subunit beta (Trypanosoma cruzi) (UniProt O96673).
T3 sequence (whole entry): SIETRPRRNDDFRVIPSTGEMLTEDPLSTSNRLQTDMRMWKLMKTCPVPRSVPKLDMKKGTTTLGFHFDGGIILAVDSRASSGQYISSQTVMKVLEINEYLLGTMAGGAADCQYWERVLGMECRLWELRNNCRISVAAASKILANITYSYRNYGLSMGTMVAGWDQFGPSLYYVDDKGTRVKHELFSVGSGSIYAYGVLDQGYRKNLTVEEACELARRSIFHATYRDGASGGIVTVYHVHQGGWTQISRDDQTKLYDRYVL
The experiment in a line: Trypanosoma cruzi proteasome chymotrypsin-like activity (TcProtChymo) assay. Further: in the data most compounds retested in dose-response had high values. The class given is functional. As to conditions: 9.37 µM.

For test [8], the species on record is Homo sapiens. Description: To identify inhibition of the IFN signalling (Jak-Stat) pathway via expression of an eGFP reporter gene under the control of an IFN-stimulated response element (ISRE) containing MxA promoter. The test is classed as functional. The note with it: 30 µM.
Test [9] deals with T4, Tyrosyl-tRNA synthetase, putative (Trypanosoma cruzi (strain CL Brener)) (UniProt Q4DSP6).
T4 sequence (whole entry): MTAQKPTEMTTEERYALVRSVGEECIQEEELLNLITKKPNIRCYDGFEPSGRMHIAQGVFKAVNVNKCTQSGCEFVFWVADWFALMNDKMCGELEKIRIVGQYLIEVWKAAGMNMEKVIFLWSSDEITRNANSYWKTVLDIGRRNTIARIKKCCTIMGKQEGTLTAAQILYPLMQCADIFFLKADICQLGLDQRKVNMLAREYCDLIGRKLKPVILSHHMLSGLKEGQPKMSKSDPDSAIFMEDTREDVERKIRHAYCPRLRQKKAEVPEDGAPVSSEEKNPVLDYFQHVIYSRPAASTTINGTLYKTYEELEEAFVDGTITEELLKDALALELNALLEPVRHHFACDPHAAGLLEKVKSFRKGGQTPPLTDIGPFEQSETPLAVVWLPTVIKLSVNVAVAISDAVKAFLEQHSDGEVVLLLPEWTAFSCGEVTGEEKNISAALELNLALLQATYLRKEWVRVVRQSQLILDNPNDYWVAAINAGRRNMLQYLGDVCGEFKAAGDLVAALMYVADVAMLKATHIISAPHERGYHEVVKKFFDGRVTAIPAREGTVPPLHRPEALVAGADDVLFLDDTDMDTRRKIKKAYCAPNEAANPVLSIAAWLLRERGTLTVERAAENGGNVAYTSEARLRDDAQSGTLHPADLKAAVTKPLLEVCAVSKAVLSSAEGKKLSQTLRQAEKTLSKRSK
Description: Trypanosoma cruzi tyrosyl tRNA synthetase (TcYRS) _High Tyrosine SOP. Further: in the data most compounds retested in dose-response had high values. The class given is functional. As to conditions: 30 µM.

The target of test [10] is T4, Tyrosyl-tRNA synthetase, putative (Trypanosoma cruzi (strain CL Brener)). The experiment in a line: Trypanosoma cruzi tyrosyl tRNA synthetase (TcYRS) SOP. The class given is functional. As to conditions: 30 µM.
The target of test [11] is Chromo domain-containing protein 1 (Saccharomyces cerevisiae (strain ATCC 204508 / S288c) (Baker's yeast)) (UniProt P32657). The experiment in a line: ScCHD-1 Enzyme Inhibition Assay. Further: in the data most compounds retested in dose-response had high values. The class given is functional. The note with it: 30 µM.
Sequence of Chromo domain-containing protein 1 (Saccharomyces cerevisiae (strain ATCC 204508 / S288c) (Baker's yeast)) (P32657 whole entry, the tested form may be a part): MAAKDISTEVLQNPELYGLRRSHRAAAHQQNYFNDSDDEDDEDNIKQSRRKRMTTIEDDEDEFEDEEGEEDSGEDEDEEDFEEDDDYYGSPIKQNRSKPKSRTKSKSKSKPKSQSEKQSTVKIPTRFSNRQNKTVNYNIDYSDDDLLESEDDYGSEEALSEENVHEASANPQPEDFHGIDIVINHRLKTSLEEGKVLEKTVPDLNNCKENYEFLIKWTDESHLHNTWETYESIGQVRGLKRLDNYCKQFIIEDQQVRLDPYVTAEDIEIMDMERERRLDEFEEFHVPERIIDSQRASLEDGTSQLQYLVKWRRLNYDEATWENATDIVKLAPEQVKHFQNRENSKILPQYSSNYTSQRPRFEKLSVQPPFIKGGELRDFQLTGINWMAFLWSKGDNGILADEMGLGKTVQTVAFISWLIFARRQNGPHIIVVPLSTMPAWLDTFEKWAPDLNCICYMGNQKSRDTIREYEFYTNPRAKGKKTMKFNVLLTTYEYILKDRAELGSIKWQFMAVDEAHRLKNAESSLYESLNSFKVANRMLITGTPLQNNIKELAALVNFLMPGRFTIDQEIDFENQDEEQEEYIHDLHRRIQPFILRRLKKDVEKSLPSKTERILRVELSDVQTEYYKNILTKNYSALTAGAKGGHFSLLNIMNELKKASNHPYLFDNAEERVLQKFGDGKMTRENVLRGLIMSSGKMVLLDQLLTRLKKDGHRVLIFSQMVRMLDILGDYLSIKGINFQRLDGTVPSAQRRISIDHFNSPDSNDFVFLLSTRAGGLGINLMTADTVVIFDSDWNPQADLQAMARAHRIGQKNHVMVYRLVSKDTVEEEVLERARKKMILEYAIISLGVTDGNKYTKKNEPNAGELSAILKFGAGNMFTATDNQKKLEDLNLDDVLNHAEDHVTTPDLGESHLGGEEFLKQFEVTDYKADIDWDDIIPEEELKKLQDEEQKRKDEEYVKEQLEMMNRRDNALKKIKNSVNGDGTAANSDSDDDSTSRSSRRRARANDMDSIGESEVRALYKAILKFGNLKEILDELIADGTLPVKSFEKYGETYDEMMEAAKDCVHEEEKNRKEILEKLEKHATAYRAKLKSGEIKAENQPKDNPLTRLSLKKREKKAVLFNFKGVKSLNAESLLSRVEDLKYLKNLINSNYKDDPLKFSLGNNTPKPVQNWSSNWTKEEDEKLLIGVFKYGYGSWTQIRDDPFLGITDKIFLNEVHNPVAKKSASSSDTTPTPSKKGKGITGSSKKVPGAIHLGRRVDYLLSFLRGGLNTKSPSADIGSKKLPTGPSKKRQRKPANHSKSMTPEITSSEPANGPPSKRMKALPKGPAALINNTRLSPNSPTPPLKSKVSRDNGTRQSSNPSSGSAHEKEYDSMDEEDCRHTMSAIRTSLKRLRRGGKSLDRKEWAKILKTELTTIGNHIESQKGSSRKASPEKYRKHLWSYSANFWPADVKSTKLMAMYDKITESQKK

Sequence of Protein translocase subunit SecA (Escherichia coli (strain K12)) (P10408 whole entry): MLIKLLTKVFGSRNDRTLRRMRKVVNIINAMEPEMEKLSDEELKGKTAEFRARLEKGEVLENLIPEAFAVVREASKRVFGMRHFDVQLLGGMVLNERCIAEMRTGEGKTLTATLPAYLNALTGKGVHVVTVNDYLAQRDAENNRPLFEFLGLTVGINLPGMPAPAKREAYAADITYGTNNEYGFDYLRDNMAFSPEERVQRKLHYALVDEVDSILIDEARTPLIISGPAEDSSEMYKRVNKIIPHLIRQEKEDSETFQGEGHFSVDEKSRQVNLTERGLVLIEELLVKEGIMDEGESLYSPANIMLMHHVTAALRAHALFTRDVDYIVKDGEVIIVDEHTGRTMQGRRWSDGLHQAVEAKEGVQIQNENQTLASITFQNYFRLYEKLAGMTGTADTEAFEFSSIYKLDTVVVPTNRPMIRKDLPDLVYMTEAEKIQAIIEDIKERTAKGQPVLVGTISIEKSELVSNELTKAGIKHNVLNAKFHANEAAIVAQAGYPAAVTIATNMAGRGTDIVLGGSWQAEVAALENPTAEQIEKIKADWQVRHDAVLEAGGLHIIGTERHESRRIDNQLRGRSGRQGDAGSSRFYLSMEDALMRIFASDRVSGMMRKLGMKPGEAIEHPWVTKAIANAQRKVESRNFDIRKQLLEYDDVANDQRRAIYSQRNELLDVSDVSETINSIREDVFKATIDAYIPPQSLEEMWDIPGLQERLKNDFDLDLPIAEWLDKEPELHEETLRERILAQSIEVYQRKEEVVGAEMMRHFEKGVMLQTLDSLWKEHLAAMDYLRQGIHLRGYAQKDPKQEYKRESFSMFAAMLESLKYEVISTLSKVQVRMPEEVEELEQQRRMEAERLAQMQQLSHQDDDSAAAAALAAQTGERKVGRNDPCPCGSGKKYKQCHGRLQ
Sequence of Sialic acid-binding Ig-like lectin 9 (Homo sapiens) (Q9Y336 whole entry): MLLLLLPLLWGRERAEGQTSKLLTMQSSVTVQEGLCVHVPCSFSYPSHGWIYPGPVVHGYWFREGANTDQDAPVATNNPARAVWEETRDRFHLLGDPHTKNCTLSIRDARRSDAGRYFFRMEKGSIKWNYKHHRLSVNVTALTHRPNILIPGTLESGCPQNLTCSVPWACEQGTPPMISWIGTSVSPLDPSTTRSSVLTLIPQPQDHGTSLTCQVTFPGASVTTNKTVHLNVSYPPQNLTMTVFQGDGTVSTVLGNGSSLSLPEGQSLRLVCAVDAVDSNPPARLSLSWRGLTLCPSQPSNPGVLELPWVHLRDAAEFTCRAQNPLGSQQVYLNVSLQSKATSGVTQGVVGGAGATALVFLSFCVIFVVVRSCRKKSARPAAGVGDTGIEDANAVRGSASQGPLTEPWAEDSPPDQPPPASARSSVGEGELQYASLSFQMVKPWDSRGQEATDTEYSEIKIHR

`O=C(CCC1CCCO1)NCc1ccnc(-n2cccn2)c1` (stereo unspecified): the Percent Effect in test [1] was -7.06%; in test [2], 13.2%; in test [3], 2.95%; in test [4], -9.63%; in [5], -7.38%; in test [6], -1.44%. In addition, the Percent Effect in test [7] was 5.33%; in [8], 10.6%; in [9], 0.493%; in test [10], 11.1%; in [11], -5.06%.
Take `CC(C)c1nn(C)c(N2CCOCC2)c1CNC(C)c1cccs1` (stereo unspecified): the Percent Effect was -3.9% in test [1]; -13.2% in test [2]; -6.19% in test [3]; -4.57% in [4]; -2.71% in test [5]; -1.08% in test [6]. For the same molecule, the Percent Effect in test [7] is 1.44%; in test [8] it was -28.8%; in [9], 11.3%; in [10], 18.5%; in test [11] it was -4.62%.
As for `CN1CC(=O)N(c2cnn(C)c2)CC12CCN(Cc1nccn1C)C2` (stereo unspecified), the Percent Effect in [1] was -0.706%; in test [2] it was 8.22%; in test [3], 4.05%; in test [4] it was 7.48%; in test [5] it was -4.17%; in test [6] it was -0.399%. In addition, the Percent Effect in test [7] is 10.2%; in test [8] it was 6.84%; in test [9], 4.17%; in test [10], 6.17%; in [11], -4.89%.
For the molecule `CC1=Nc2c(c(=O)[nH]n2C(C)C)C(c2cccs2)S1` (stereo unspecified), the Percent Effect in test [1] is -7.07%; in test [2], -1.33%; in [3], 2.48%; in test [4] it was 1.91%; in test [5] it was 0.197%; in test [6] it was -3.7%. The Percent Effect in test [7] is 9.8%; in test [8] it was 11.9%; in [9] it was 19.1%; in [10] it was 25.6%; in test [11] it was -2.82%.
Take `CC1CCN(Cc2cnc(S(=O)(=O)CC3CC3)n2CC2CCCO2)CC1` (stereo unspecified): the Percent Effect was -4.08% in [1]; -4.17% in test [2]; 9.77% in test [3]; 0.164% in [4]; -3.21% in test [5]; -2.65% in [6]. Besides, the Percent Effect in test [7] was 0.877%; in test [8], 4.06%; in [9], -1.05%; in test [10], -7.69%; in test [11], 5.99%.
For the molecule `CSc1ccccc1CN1CCn2nc(CNC(C)=O)cc2C1`, the Percent Effect in test [1] was determined as 0.00499%; in test [2] it was 11%; in [3], 1.85%; in test [4], 8.13%; in test [5] it was 2.35%; in test [6] it was 18.2%. Also, the Percent Effect is 18.6% in [7]; 15.7% in test [8]; 6.45% in test [9]; 20% in test [10]; -3.35% in test [11].
On to `CNC(=O)C1CCN(C(=O)c2ccn(-c3ccc(F)cc3)n2)CC1`, for which the Percent Effect in [1] was -3.93%; in test [2], 16.2%; in test [3] it was 1.73%; in test [4], 1.5%; in test [5], -1.21%; in [6] it was 2.77%. The Percent Effect in [7] was 7.54%; in [8] it was 8.4%; in test [9], 10.9%; in test [10], 23.2%; in [11] it was -0.908%.
As to `O=C(C1CCOCC1)N1C[C@@H]2[C@@H](C1)OCC(=O)N2CC1CC1`, the Percent Effect in test [1] is -1.53%; in test [2] it was -192%; in [3], 0.601%; in test [4], -6.86%; in test [5], -19.1%; in [6], 0.319%. Also, the Percent Effect is 19.2% in [7]; -0.484% in [8]; -222% in test [9]; -451% in test [10]; -3.21% in test [11].
In the case of `Cc1cc(NC(=O)CCN2CCCC2Cn2cncn2)no1` (stereo unspecified), the Percent Effect in test [1] is -6.97%; in [2], 8.86%; in test [3], 1.01%; in test [4], 2.13%; in test [5] it was -0.718%; in test [6], -2.8%. The Percent Effect was 14.9% in test [7]; 2.3% in test [8]; 4.17% in test [9]; 10.1% in test [10]; -27.3% in test [11].
As to `Cc1cc(CN(C)C(=O)NC(C)c2nncn2C)no1` (stereo unspecified), the Percent Effect is -1.93% in test [1]; 15.3% in test [2]; -8.88% in [3]; 15.4% in test [4]; 2.43% in test [5]; 35.8% in [6]. Also, the Percent Effect is 22.6% in test [7]; -0.22% in test [8]; 3.16% in [9]; 10.3% in test [10]; 72% in [11].
As to `O=C(C1=CCCC1)N1CCC[C@]2(C[C@@H](Oc3ncccc3F)CO2)C1`, the Percent Effect in test [1] was -0.607%; in test [2], -5.48%; in [3] it was -7.12%; in test [4], 6.71%; in test [5], 3.77%; in [6], 0.399%. Also, the Percent Effect in test [7] is 23.2%; in test [8], 23.5%; in test [9] it was 5.21%; in [10] it was 13.6%; in [11], -3.32%.
